Screening results deposited in PubChem BioAssay by National Center for Advancing Translational Sciences (NCATS).
TDP1 cell CPT: DT40-hTDP1 cell growth loss with CPT | Potency, µM (series often up to 46.2 µM), inactives show top-dose activity change, negative = growth inhibition, hits mostly inhibitors | 420,000 compounds, 12% hits | chicken DT40 Tdp1-/-;hTDP1 cells + 20 nM CPT, ATP luminescence, 48 h; further: on the % scale 0 is the no-effect control and ±100 the full control effect; nearly all actives have a fitted effect of over 55% in size
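Chicken DT40 Tdp1-/- cells complemented with human TDP1, 400 cells/well, exposed to compounds plus 20 nM camptothecin for at least 48 h at 37 C; viability read as ATP content by CellTiter-Glo luminescence.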
ATXN2 expr inh: inhibitors of ATXN2 expression | HEK-293 ATXN2-luciferase reporter, luminescence, 24 h | Potency, µM (top dose mostly 57 µM), for the others: top-dose activity change, negative = inhibition, most hits filed as inhibitors | 360,000 compounds, 0.72% hits; further: on the % scale 0 is the no-effect control and ±100 the full control effect; nearly all actives have a fitted effect of over 55% in size
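ATXN2-luciferase reporter cells (luciferase flanked by upstream and downstream ATXN2 gene portions) were treated 24 h at 37 °C with compounds at up to 57 uM. SteadyGlo luminescence gave expression; GF-AFC fluorescence gave viability.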
TGFb SMAD3 inh: inhibitors of TGF-b signaling. 410,000 compounds, 1.2% hits. HepG2 CAGA-GFP TGF-b/SMAD3 reporter, GFP fluorescence, 18 h; TGF-beta stimulated, 500 pg/mL final. AID 588855. Potency, µM (top dose mostly 46.1 µM), for inactives: at the highest dose activity, negative = inhibition, hits mostly inhibitors; further: on the % scale 0 is the no-effect control and ±100 the full control effect; nearly all actives have a fitted effect of over 65% in size
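Cell-based qHTS in HEPG2 carrying a CAGA-GFP Smad reporter; compounds added before 500 pg/mL final TGF-beta, 18 h incubation at 37 degrees C, GFP fluorescence quantified per cell by imaging cytometry.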
HepG2 tox-1: kills HepG2 cells in TGF-b inhibitor counter-screen | 410,000 compounds, 0.76% hits | AID 588856 | Potency, µM (series often up to 46.1 µM), inactives show at the highest dose activity change, negative = cytotoxicity, most hits filed as cytotoxic | HepG2 CAGA-GFP viability, ATP luminescence, 18 h
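HepG2 CAGA-GFP cells (1000/well, DMEM with 1% FBS) received compound, then TGF-beta at 500 pg/mL final, and were incubated 18 hours at 37 degrees C. Viability was read by CellTiter-Glo luminescence. Media-only wells were set as complete cell-killing and DMSO as no toxicity.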
TDP1 cell noCPT: qHTS for Inhibitors of human tyrosyl-DNA phosphodiesterase 1 (TDP1): qHTS in cells in absence of CPT; AID 686978, 2013; 420,000 compounds, 15% hits; Potency, µM (highest dose often 46.2 µM), without a hit: top-dose activity change, negative = growth inhibition, most hits filed as inhibitors; DT40 Tdp1-/- hTDP1 cells, no CPT, ATP luminescence, 48 h; further: on the % scale 0 is the no-effect control and ±100 the full control effect; nearly all actives have a fitted effect of over 55% in size
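No-CPT arm: Tdp1-/-;hTDP1 DT40 cells (400/well) plus compounds, incubated ≥48 hr at 37 °C. Readout CellTiter-Glo luminescence.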
S2 tox: reduces viability in counter-screen for ATXN expression inhibitors. Potency, µM (doses to about 56.7 µM), actives largely listed as cytotoxic. 400,000 compounds, 0.49% hits. S2 cells (HEK-293 line with an ATXN2-luciferase reporter) viability, CellTiter-Fluor protease fluorescence, 24 h. AID 651635; further: nearly all actives have a fitted effect of over 40% in size
TGFb confirm: confirmation of TGF-b signaling inhibitors in HepG2 reporter cells. shares compounds with TGFb SMAD3 inh. HepG2 CAGA-GFP TGF-b reporter, GFP fluorescence, 18 h; cells stimulated with TGF-beta, 500 pg/mL. Potency, µM (highest dose often 46.1 µM), inactives show at the top dose activity, negative = inhibition, most hits filed as inhibitors. 1,600 compounds, 63% hits; further: on the % scale 0 is the no-effect control and ±100 the full control effect; nearly all actives have a fitted effect of over 65% in size
HepG2 tox-2: HepG2 cytotoxicity, TGF-b inhibitor counterscreen | HepG2 CAGA-GFP viability, ATP luminescence, 18 h; cells stimulated with TGF-beta, 500 pg/mL | Potency, µM (titrated, usually from 46.1 µM), inactives show at the top dose activity, negative = cytotoxicity, actives largely listed as inhibitors | AID 720535 | shares compounds with TGFb SMAD3 inh | 1,600 compounds, 27% hits; further: on the % scale 0 is the no-effect control and ±100 the full control effect; nearly all actives have a fitted effect of over 70% in size
TGFb CCL64 inh: blocks TGF-b signaling in CCL64 reporter cells; shares compounds with TGFb SMAD3 inh; 1,600 compounds, 41% hits; Potency, µM (highest dose often 46.1 µM), inactives show at the top dose activity, negative = inhibition, hits mostly inhibitors; CCL64 CAGA-GFP reporter, TGF-b stimulated, GFP fluorescence, 18 h; AID 720536; further: nearly all actives have a fitted effect of over 65% in size
TGFb COP inh: TGF-b inhibition validated with COP promoter. Potency, µM (top dose mostly 46.1 µM), for the others: top-dose activity, negative = inhibition, actives largely listed as inhibitors. shares compounds with TGFb SMAD3 inh. 1,600 compounds, 3% hits. HepG2 COP-GFP TGF-b reporter, GFP fluorescence, 18 h; cells stimulated by added recombinant TGF-beta; further: nearly all actives have a fitted effect of over 70% in size
* hit, by the source's call; i = inactive; ? = inconclusive; · = no result given; [ ] = remark or other dose. Hits are enriched below; roughly 17% of the tested compounds scored in any of these assays. The call rests on the fitted dose curve; in most records, active means well fitted curve in the direction sought with a large enough effect; inconclusive means small, poorly fitted or top-dose-only effect, or another doubt; inactive means no such curve, though single readings can be large; an effect the other way counts as inactive or inconclusive. Potency means the concentration at half of the fitted maximal effect.

SMILES	TDP1 cell CPT	ATXN2 expr inh	TGFb SMAD3 inh	HepG2 tox-1	TDP1 cell noCPT	S2 tox	TGFb confirm	HepG2 tox-2	TGFb CCL64 inh	TGFb COP inh
COc1ccc(NC(=O)[C@@H]2CC=C[C@@H]3CCN(Cc4ccc(Cl)c(Cl)c4)C(=O)[C@@H]32)cc1	?	-21%	13µM*	-23%	?	?	2.9µM*	-22%	29µM*	29%
CC[C@H](C)[C@@H]1OC(=O)[C@@H](C)[C@@H](CC)NC(=O)[C@H](C)N(C)C(=O)C(C)(C)C(=O)C(C)NC(=O)[C@H](Cc2ccccc2)N(C)C(=O)[C@H](C(C)C)N(C)C(=O)CNC(=O)[C@H](CC(C)C)N(C)C(=O)CNC1=O (some centres undefined)	0.13µM*	-37%	3.5µM*	5%	0.18µM*	?	7.3µM*	?	5.8µM*	42%
COc1cc(CNCCO)cc(Cl)c1OCc1ccccc1Cl	?	-7%	11µM*	-22%	?	i	-94%	16µM*	29µM*	47%
COc1ccccc1/C=C/C=c1\sc2nc(=O)c(Cc3ccccc3)nn2c1=O	-3%	-9%	16%	-34%	-15%	i	·	·	·	·
CC1(C(=O)NCc2cccc3ccccc23)CCN1C(=O)C1(c2ccccc2)CCCC1 (centres undefined)	23µM*	-18%	13µM*	-6%	21µM*	i	13µM*	?	?	45%
COC(=O)c1ccc2c(=O)n(CCCCCC(=O)NCc3ccc(Cl)cc3)c(=O)[nH]c2c1	?	·	?	-7%	?	·	·	·	·	·
CC(=O)c1ccc(-c2cnc3c(NC=O)cc(-c4ccccc4Oc4ccccc4)cn23)cc1	?	?	11µM*	-15%	21µM*	·	?	-18%	?	54%
COc1ccc(/C=N/NC(=O)c2cc(OC)c(OC)c(OC)c2)cc1CN1CCc2cc(OC)c(OC)cc2C1C (centres undefined)	?	-20%	?	-34%	?	i	·	·	·	·
CC(C)C(=O)Nc1ccccc1C(=O)OCc1cc(=O)n2nc(C3CC3)sc2n1	-16%	16%	52%	0%	?	i	·	·	·	·
O=C(OCc1ccccc1)c1ccc(NCc2cc(O)ccc2O)cc1	4.6µM*	10µM*	10µM*	-66%	3.7µM*	·	5.2µM*	16µM*	2.1µM*	-10%
CCN(CCN1CCCC1)C(=O)C1CCC(=O)N(CCCN2CCOCC2)C1 (centres undefined)	0%	1%	0%	-5%	1%	i	·	·	·	·
Cc1cc(N2CCOCC2)nc(NCc2ccccc2)n1	21µM*	-18%	10µM*	1%	13µM*	i	15µM*	-24%	?	1%
Cc1cc(C)nc(/N=C(\N)Nc2ccccc2-c2ccccc2)n1	16µM*	?	10µM*	-34%	12µM*	i	?	?	?	71%
COc1ccc(NC(=O)COC(=O)CCc2ccc(S(=O)(=O)N3CCOCC3)cc2)c(OC)c1	-15%	10%	11%	1%	8%	i	·	·	·	·
Clc1ccccc1CSC1=NCCN1	-18%	11%	-1%	-10%	-6%	i	·	·	·	·
Cc1ccnc(NC(=O)c2ccc(OCc3c(C)noc3C)cc2)c1	-23%	23%	?	-20%	-20%	i	·	·	·	·
C=CCNc1ncnc2c1[nH]c1ccc(C)cc12	29µM*	0%	7.9µM*	-31%	21µM*	i	?	-27%	?	-3%
CC(=O)N1CCN(CC(=O)Nc2sccc2C#N)CC1	-16%	9%	?	-1%	-5%	i	·	·	·	·
CC(C)NC(=O)N(C)C[C@H]1Oc2ccc(NS(=O)(=O)c3ccc(Cl)cc3)cc2CC(=O)N([C@@H](C)CO)C[C@@H]1C	-12%	-2%	?	-22%	-12%	i	-9%	3%	2%	3%
COCCCNC(=O)C1CCN(c2ncnc3c2nc2n3CCCCC2)CC1	15%	·	-6%	-2%	-1%	·	·	·	·	·
CCc1nc2c(OCc3cc(Cl)cc(Cl)c3)cccn2c1N(C)C(=O)c1ccc(OC)cc1	18µM*	?	4µM*	-31%	16µM*	?	?	?	?	49%
Cc1ccc(C(=O)N/N=C\c2ccc[nH]2)cn1	3%	3%	-4%	-5%	1%	i	·	·	·	·
CC(=O)NCCNC(=O)C1(C)Cc2c(-c3cccc(C(N)=O)c3)ccnc2O1 (centres undefined)	-7%	-2%	2%	-14%	-4%	i	·	·	·	·
O=C1OC2(c3ccccc31)c1ccccc1-c1ccccc12	-13%	-13%	-16%	2%	?	i	·	·	·	·
COc1ccccc1-c1cc(NC=O)c2ncc(-c3cccc(C(=O)N(C)C)c3)n2c1	?	0%	7.9µM*	-7%	?	?	5.2µM*	-26%	?	10%
COc1ccc(C)cc1NC(=O)C(Sc1nnnn1C)c1ccccc1 (centres undefined)	-29%	-8%	11%	8%	-1%	?	·	·	·	·
COc1cccc(CNc2nc3cc(-c4ccsc4)sc3c(=O)n2C)c1OC	?	?	?	3%	?	?	?	?	?	20%
